Compound activity from PubChem.
Most compounds without a hit are left out; they make up all but 2.3% or so of the library.
TDP-43 yeast inh = qHTS of TDP-43 Inhibitors; TDP-43 expressing yeast growth rescue, BacTiter-Glo, 24 h; Potency, µM (series often up to 46.1 µM), for inactives: top-dose growth rescue (activation), most hits filed as activators; 1.8% of 410,000 active; note: potency is the fitted concentration of half-maximal effect; % of control where 0% means no effect; nearly all actives have a fitted effect of over 50% in size
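In this qHTS, compounds that restore growth of yeast expressing TDP-43 appear as activators. Cells (OD600=0.02, galactose medium, raffinose-pregrown) are incubated with compound 24 hr at 30 deg C and growth is quantified by BacTiter-Glo.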
Abeta rescue = qHTS for compounds that reverse cellular toxicity of Amyloid beta (A-beta) peptide in yeast: Primary Screen | yeast expressing A-beta42, growth rescue, OD600, 48 h; response scale: 0% DMSO, 100% iron-clioquinol control | Potency, µM (series often up to 46.1 µM), usual class: activators | 0.063% of 410,000 active | AID 1347071, 2019; note: potency is the fitted concentration of half-maximal effect; nearly all actives have a fitted effect of over 55% in size
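Growth rescue measured by 600 nm absorbance after 48 h yeast culture at 30 C with compound. Values normalized between DMSO and an equimolar ferric chloride plus clioquinol control.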
Mm-Cpn inhibitor = Inhibitors of TCP-1 ring complex (TRiC) of Methanococcus maripaludis (MmCpn): qHTS. Chaperonin Mm-Cpn (Methanococcus maripaludis). purified Mm-Cpn ATPase, ADP Transcreener TR-FRET. Potency, µM (doses to about 76.9 µM), inactives show at the top dose activity, negative = inhibition, usual class: inhibitors. 0.031% of 330,000 active; note: potency is the fitted concentration of half-maximal effect; % is set by controls: 0 for no effect and ±100 for the full control effect; nearly all actives have a fitted effect of over 80% in size
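Inhibition of chaperonin ATP hydrolysis is measured as reduced ADP production, detected by competitive TR-FRET in which signal falls with ADP. Final enzyme 25 nM and ATP 10 uM, reacted 30 min at 37°C.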
FUS suppressor = qHTS for Suppressors of FUS Proteinopathy: Primary screen using FUS-linked yeast assay | 0.24% of 390,000 active | S. cerevisiae FUS-expressing, growth rescue, OD600, 24 h | AID 1347120, 2019 | Potency, µM (series often up to 76.6 µM), actives largely listed as activators;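 note: potency is the fitted concentration of half-maximal effect; plate controls were DMSO vehicle for no effect and reference control for full effect; nearly all actives have a fitted effect of over 55% in size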
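Compound concentration series was pinned onto galactose-induced FUS-expressing yeast seeded at OD 0.005. Plates sat 24hr at 30C; absorbance at 600 nm gave growth. DMSO served as background control.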
CCT chaperon mod = High-Throughput Screening for Modulators of Cytosolic Chaperonin Activity. 0.3% of 360,000 active. AID 651819, 2012. activity change, % (concentration not given with the values), hits read low. purified chaperonin ATPase assay, HTRF ADP detection, 30 min; in the data active = activity change below about -30%; note: % is set by controls: 0 for no effect and ±100 for the full control effect
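Nucleotide hydrolysis assay: TRiC at 20–40 nM final (set by batch activity) with 10 uM ATP, 30 min at 37 °C, in presence of 76 uM compound. Detection by competitive ADP HTRF, 30 min ambient.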
aSyn rescue = qHTS of alpha-syn Inhibitors | Yeast expressing alpha-synuclein, growth rescue, BacTiter-Glo, 24 h | Potency, µM (top dose mostly 46.1 µM), for inactives: at the top dose growth rescue (activation), actives largely listed as activators | 0.14% of 370,000 active | AID 652106, 2013; note: potency is the fitted concentration of half-maximal effect; % of control where 0% means no effect; nearly all actives have a fitted effect of over 65% in size
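Readout is rescue of growth in alpha-synuclein-expressing yeast, so inhibitors of toxicity appear as activators. Growth after 24 hr at 30 deg C in galactose medium is quantified by luminescence.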
Numbers without * were called inactive; [ ] = another dose, or the depositor's remark. Unless noted, calls come from the whole dose curve; as a rule, active = well fitted curve in the direction sought with a large enough effect; inconclusive = small, poorly fitted or top-dose-only effect, or another doubt; inactive = no such curve, though single readings can be large; an effect the other way counts as inactive or inconclusive.

For CN(C)c1ccc(/C=C/c2cc(=O)[nH]c3ccccc23)cc1 the results were aSyn rescue 3.0%.
Screening COc1ccccc1OCC(=O)N1CCN(C(=O)COc2ccccc2OC)CC1 returned TDP-43 yeast inh -4.4%, Abeta rescue inactive, Mm-Cpn inhibitor -0.4%, FUS suppressor inactive, CCT chaperon mod 2.4 and aSyn rescue 2.2%.
Screening O=C(NN=Cc1ccco1)c1cccnc1 returned FUS suppressor inactive.
Screening Cc1c(C(=O)Nc2cccc(F)c2)cnn1-c1ccccc1 returned TDP-43 yeast inh 10µM*, Abeta rescue inactive, Mm-Cpn inhibitor 0.5%, FUS suppressor inactive, CCT chaperon mod -4.1 and aSyn rescue 5.7%.
`COc1ccc(N/N=C(/Oc2ccc([N+](=O)[O-])cc2)C(C)=O)cc1` gave TDP-43 yeast inh inconclusive, Abeta rescue inactive, Mm-Cpn inhibitor -0.8%, FUS suppressor inactive, CCT chaperon mod 0.1 and aSyn rescue 6.5%.
`Cc1cc(NC(=O)c2ccc(Br)cc2)nc(C)n1` gave TDP-43 yeast inh 15.8µM*, Abeta rescue inactive, Mm-Cpn inhibitor 4.8%, FUS suppressor inactive, CCT chaperon mod 0.1 and aSyn rescue -2.1%.
CC(C)(C)OC(=O)NCc1cc(F)ccc1/C=C/S(=O)(=O)NCc1ccc(F)cc1 was read as FUS suppressor inactive.
`CC(C)c1ccc(NC(=O)OC2CCC23CCC(c2ccccc2)CC3)cc1` (configuration not stated) gave FUS suppressor inactive.
CCNc1nc(NCC)nc(-n2cc(C(=O)c3cc(Cl)ccc3O)cn2)n1 was read as aSyn rescue -14.5%.
N#Cc1c(NC(=O)CSc2nnnn2C2CCCCC2)sc2c1CCCC2 was read as TDP-43 yeast inh -3.6%, Abeta rescue inactive, Mm-Cpn inhibitor 1.3%, CCT chaperon mod -2.5 and aSyn rescue -0.8%.
`CCN(CC)C(=O)CC[C@H]1CC[C@]2(CCCN(Cc3ccc(Br)cc3)C2)O1` gave FUS suppressor inactive.
For CCCN(CCC)CCNC(=O)c1cc2c(=O)n(C)c3ccccc3c2n1C the results were TDP-43 yeast inh -2.5%, Abeta rescue inactive, Mm-Cpn inhibitor -1.4%, FUS suppressor inactive, CCT chaperon mod 0.0 and aSyn rescue 11.2µM*.
COc1cccc(-c2cnc3c(NC=O)cc(-c4ccc(OC)cc4OC)cn23)c1 was read as TDP-43 yeast inh 22.4µM*, Abeta rescue inactive, FUS suppressor inconclusive, CCT chaperon mod -34.9* and aSyn rescue -7.0%.
CCN(CC(=O)Nc1ccc(NC(C)=O)cc1)CC(=O)Nc1cccc(Cl)c1 was read as TDP-43 yeast inh -24.2%, Abeta rescue inactive, Mm-Cpn inhibitor -3.7%, FUS suppressor inactive, CCT chaperon mod -71.1* and aSyn rescue -7.2%.
`O=C(Nc1cc(S(=O)(=O)N2CCOCC2)ccc1N1CCCCC1)c1ccccc1Br` gave TDP-43 yeast inh -68.3%, Abeta rescue inactive, Mm-Cpn inhibitor inconclusive, FUS suppressor inconclusive, CCT chaperon mod -33.0* and aSyn rescue -5.5%.
O=C(CCCc1nc2ccccc2s1)NCc1ccccc1F was read as TDP-43 yeast inh 7.7%, Abeta rescue inactive, Mm-Cpn inhibitor 1.2%, FUS suppressor inactive, CCT chaperon mod 2.7 and aSyn rescue 11.3%.
For CCCCCCCCN1C(=O)N2Cc3ccccc3C2CS1(=O)=O (configuration not stated) the results were FUS suppressor inactive.
For O=C(Cn1cc(SCc2cccc(Cl)c2)c2ccccc21)N1CCOCC1 the results were TDP-43 yeast inh 35.5µM*, Abeta rescue inconclusive, Mm-Cpn inhibitor 2.2%, FUS suppressor inconclusive, CCT chaperon mod -0.5 and aSyn rescue inconclusive.
O=C(OC1CCOC1=O)c1cc(-c2ccc(Br)cc2)nc2ccccc12 (configuration not stated) was read as TDP-43 yeast inh 21.0%, Abeta rescue inactive, Mm-Cpn inhibitor -11.6%, FUS suppressor inactive, CCT chaperon mod -0.2 and aSyn rescue -2.1%.
`O=C(CCn1nnc2ccccc21)N1CCN(c2cccc(C(F)(F)F)c2)CC1` gave FUS suppressor inactive.
`CCc1nnc(NC(=O)c2oc3ccc(Br)cc3c2C)s1` gave TDP-43 yeast inh -2.0%, Abeta rescue inactive, Mm-Cpn inhibitor -1.4%, FUS suppressor inactive, CCT chaperon mod -34.3* and aSyn rescue -2.5%.
Screening Fc1ccccc1COc1ccc(/C=N/n2cnnc2)cc1 returned TDP-43 yeast inh 11.2µM*, Abeta rescue inactive, Mm-Cpn inhibitor -5.9%, FUS suppressor inactive, CCT chaperon mod -1.8 and aSyn rescue 0.0%.
`CCOC(=O)C1=CCN(S(=O)(=O)c2ccc(F)cc2)C1c1ccc(F)cc1` (configuration not stated) gave TDP-43 yeast inh 0.0%, Abeta rescue inactive, FUS suppressor inactive and aSyn rescue 4.4%.
For CC(C)(C)c1ccc(S(=O)(=O)Nc2noc3ccccc23)cc1 the results were TDP-43 yeast inh 20µM*, Abeta rescue inactive, Mm-Cpn inhibitor -1.5%, FUS suppressor inactive, CCT chaperon mod -2.6 and aSyn rescue -11.4%.
CCN(CC)C(=O)CC[C@H]1CC[C@]2(CCCN(C(=O)c3ccco3)C2)O1 was read as FUS suppressor inactive.
For O=C1CCC[C@H]2C[C@H](NCCc3ccncc3)CC[C@]23CCCN13 the results were FUS suppressor inactive.
Screening CSc1ccc(Cl)c(C(=O)OCC(=O)NCC(C)C)c1 returned TDP-43 yeast inh 14.1µM*, Abeta rescue inactive, Mm-Cpn inhibitor -5.1%, FUS suppressor inactive, CCT chaperon mod -2.3 and aSyn rescue 0.4%.
Screening O=C(O)c1cccc(N2C(=O)CSC2=S)c1 returned TDP-43 yeast inh inconclusive, Abeta rescue inactive, Mm-Cpn inhibitor -1.1%, FUS suppressor inactive, CCT chaperon mod -1.0 and aSyn rescue 35.5µM*.
